# Source: PubChem (several laboratories)
# CCHFV vOTU inh: CCHFV vOTU protease inhibitors, primary screen, biochemical, Pep-AMC substrate, fluorescence; inhibition, % at 11.5 µM; 370,000 compounds, 0.55% hits; AID 651958, 2012; in the data active = inhibition above about 30%; also: 0% = vehicle wells with enzyme and 100% = no enzyme wells
# 3CLpro inhibitor: SARS-CoV 3CLpro protease inhibitors, primary screen, biochemical, quenched FRET; inhibition, % at 6 µM; recombinant SARS-CoV 3CLpro, quenched FRET peptide cleavage; 290,000 compounds, 0.14% hits; in the data active = inhibition above about 12%
# BoNT-F LC inh: BoNT/F light chain protease inhibitors, primary screen, biochemical, flow cytometry, MLPCN library; Botulinum neurotoxin type F light chain protease (Clostridium botulinum); Multiplex microsphere protease cleavage assay; inhibition, % at 10 µM; 360,000 compounds, 0.22% hits; in the data active = inhibition above about 35%, passing the limit was not always enough; inconclusive = no clear call, values can overlap the other calls; also: plate controls were buffer without enzyme for full effect and enzyme alone for no effect
# Autofluor counter: compound fluorescence in toxin protease inhibitor counterscreen | 360,000 compounds, 3.1% hits | compound autofluorescence counterscreen, microsphere flow cytometry; stronger effect = higher value | fluorescence intensity (test concentration not listed); in the data active = fluorescence intensity above about 16000; inconclusive = no clear call, values can overlap the other calls
# BoNT-A LC inh2: BoNT/A light chain protease inhibitors, primary screen, biochemical, flow cytometry, MLPCN library. multiplex microsphere protease substrate cleavage. 360,000 compounds, 0.17% hits. AID 588499, 2011. inhibition, % at 10 µM; also: plate controls were buffer without enzyme for full effect and enzyme alone for no effect
# Anthrax LF prot: Bacillus anthracis LF protease inhibitors, primary screen, biochemical, multiplex microsphere, MLPCN library; multiplex microsphere protease cleavage assay; Lethal factor (Bacillus anthracis), P15917; 360,000 compounds, 0.12% hits; AID 588501, 2011; inhibition, % at 10 µM; also: plate controls were buffer without enzyme for full effect and enzyme alone for no effect
# Target sequence (P15917 whole entry, looked up): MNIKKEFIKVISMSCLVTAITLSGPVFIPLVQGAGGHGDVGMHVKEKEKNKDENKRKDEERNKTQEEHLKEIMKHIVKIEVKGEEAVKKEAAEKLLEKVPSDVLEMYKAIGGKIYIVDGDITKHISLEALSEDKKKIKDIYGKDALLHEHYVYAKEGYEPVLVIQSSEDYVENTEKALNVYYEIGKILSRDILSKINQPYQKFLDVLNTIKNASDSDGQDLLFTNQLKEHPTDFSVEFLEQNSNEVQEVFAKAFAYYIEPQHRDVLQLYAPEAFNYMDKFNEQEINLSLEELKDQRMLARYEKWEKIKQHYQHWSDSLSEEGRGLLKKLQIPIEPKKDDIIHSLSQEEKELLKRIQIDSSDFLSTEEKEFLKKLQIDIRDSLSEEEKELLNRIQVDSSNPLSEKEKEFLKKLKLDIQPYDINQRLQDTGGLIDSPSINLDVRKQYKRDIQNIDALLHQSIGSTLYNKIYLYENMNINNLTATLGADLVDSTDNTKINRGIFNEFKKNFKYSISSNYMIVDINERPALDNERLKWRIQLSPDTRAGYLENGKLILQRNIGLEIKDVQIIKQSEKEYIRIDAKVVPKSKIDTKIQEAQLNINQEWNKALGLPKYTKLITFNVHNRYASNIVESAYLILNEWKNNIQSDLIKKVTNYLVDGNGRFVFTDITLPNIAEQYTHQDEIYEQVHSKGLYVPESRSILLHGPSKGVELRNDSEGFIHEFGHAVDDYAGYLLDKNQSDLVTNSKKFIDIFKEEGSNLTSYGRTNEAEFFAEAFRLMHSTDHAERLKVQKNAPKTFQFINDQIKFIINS
# An asterisk follows results filed as active; u = inconclusive; x = no result shown. Compounds with a hit are over-represented: about 3.9% of the library has one in this group of screens. Rule as the data show it, unless noted: active = inhibition above about 30%; inconclusive = no clear call, values can overlap the other calls; inactive = below that.
SMILES,CCHFV vOTU inh,3CLpro inhibitor,BoNT-F LC inh,Autofluor counter,BoNT-A LC inh2,Anthrax LF prot
COC(=O)[C@]12C[C@H](CC(=O)NCc3cccs3)C(=O)N(Cc3ccco3)C1=C[C@H](C1CCCC1)O[C@@H]2C,9,x,x,x,x,x
COP(=O)(OC)C(NC(=O)OCc1ccccc1)C(C)C (centres undefined),-5,x,x,x,x,x
O=C(c1ccccc1)c1c[nH]c(C(=O)NCCCn2ccnc2)c1,1,6,23,3617,0,-6
Cc1ccc(-n2c(SCC(N)=O)nnc2-c2ccc(S(=O)(=O)N3CCCCC3)cc2)c(C)c1,-1,-1,0,16453*,1,-1
O=C(COCc1ccccc1)N1CC[C@H]2[C@H](CCCN2Cc2ccccc2)C1,2,x,x,x,x,x
CC(C)CNC(=O)C1CSCCS(=O)(=O)N1Cc1ccc(F)cc1 (centres undefined),0,x,x,x,x,x
COc1cccc(OC(C)c2ccnc3nc(/N=C/N(C)C)nn23)c1 (centres undefined),-10,1,21,11473,20,-25
O=S(=O)(Nc1ccc2c(c1)nc1n2CCN(Cc2ccccc2)C1)c1ccccc1,-4,-1,-15,7297,3,-12
CN(C)c1ccc(NC(=O)Nc2cccc(Cl)c2)cc1,10,-4,-20,19659*,2,-11
Cc1cc(=O)[nH]c2c(C)c(N)ccc12,-211,-4,-2,23024*,1,0
CCCc1nnc(NC(=O)CCC(=O)NCc2ccccc2OC)s1,4,-6,0,22157*,0,-2
O=C(Nc1ccccc1C(F)(F)F)OCCN1C(=O)CCC12CCC(c1ccccc1)CC2 (centres undefined),4,x,x,x,x,x
CCN(CC)S(=O)(=O)N1CCC(C(=O)NCCN2CCOCC2)CC1,12,1,3,22119*,3,0
CC1=Nn2c(nnc2-c2ccco2)SC1,-3,7,3,22078*,2,0
O=C(CSc1nnc(NC2CCCCC2)s1)Nc1ccc(N2CCOCC2)cc1,-11,-6,2,22057*,1,1
Cc1ccc(CNC(=O)C2CCCN(c3nc4ccccc4o3)C2)cc1 (centres undefined),-4,-1,-8,4531,-1,-5
Cc1ccc2c(c1)sc1nc(=O)n(-c3cccc(Cl)c3)c(=O)n12,-2,-2,1,22395*,1,-1
O=C(N/N=C/c1ccccc1[N+](=O)[O-])c1ccc2nc[nH]c2c1,1,2,49*,4316,1,u
COC(=O)C[C@H]1CC[C@H]2[C@H](COc3ccc(NC(=O)Nc4ccccc4F)cc3C(=O)N2C)O1,19,x,x,x,x,x
CC(=O)NC1CCCCN(Cc2cccc(F)c2)C1=O (centres undefined),-10,x,x,x,x,x
Nc1cc(=O)nc(SCC(=O)N(C2CCCCC2)C2CCCCC2)n1-c1ccccc1,-11,1,-3,16646*,u,1
O=C1C=C(Nc2ccccc2)C(=O)c2ccccc21,18,1,-1,5772,0,0
COc1ccc(S[C@]2(C(=O)N3CCN(c4ncccn4)CC3)CC(=O)N(C(=O)Nc3ccc(C)c(Cl)c3)[C@@H]2c2ccc(OC)cc2)cc1,1,x,x,x,x,x
COC(=O)c1ccc(NC(=O)CN2C(=O)C3C4C=CC(C4)C3C2=O)cc1 (centres undefined),-1,-3,-3,17210*,-3,-1
Cc1ccccc1N(CC(=O)NC1CCCC1)C(=O)C1(C)CC(=O)N=C2C=CC=CN21 (centres undefined),-90,1,-4,4045,0,-2
SMILES,CCHFV vOTU inh,3CLpro inhibitor,BoNT-F LC inh,Autofluor counter,BoNT-A LC inh2,Anthrax LF prot
COc1ccc(NC(=O)Cn2cc(C(=O)c3ccco3)c3ccccc32)cc1,14,2,-3,3014,0,-3
C=CCN(CC#Cc1ccc(OC)cc1)CC=C,0,x,x,x,x,x
O=C(c1ccncc1)N1CC[C@H]2[C@H](CCCN2Cc2cc(F)cc(F)c2)C1,2,x,x,x,x,x
O=C(CCn1nnc2ccccc21)Nc1nnc(COc2ccc(F)cc2)s1,-2,4,-1,21872*,u,-3
C=CCNC(=O)c1ccc(-c2nc(-c3ccc(Cl)c(Cl)c3)cs2)cc1,-9,-1,-3,22537*,u,-4
O=C(N/N=C/c1ccccc1)c1cc(=O)[nH]c2ccccc12,1,5,1,1970,0,0
COc1ccc(S(=O)(=O)N(C)CC(=O)Nc2cccc(C(C)=O)c2)cc1Cl,-8,-1,11,18037*,7,0
COc1ccc(C2C(C(=O)N3CCN(C)CC3)c3cc(OC)c(OC)cc3C(=O)N2C)cc1 (centres undefined),12,-2,-6,4172,0,-5
Clc1ccc(-n2nnnc2-c2ccccc2)cc1,7,1,-8,17854*,u,2
CC(c1ccco1)N(C(=O)c1ccc(C(F)(F)F)cc1)c1ccccn1 (centres undefined),-32,4,0,4270,0,-1
CCOC(=O)CCc1c(C)nc2ncnn2c1C,6,-3,-2,23382*,u,-2
Cc1cc(N2CCN(Cc3ccccc3)CC2)n2nc(C)c(-c3ccccc3)c2n1,-9,-1,-10,22404*,-5,-4
Cc1sc(NC(=O)c2ccc(Cl)s2)c(C(N)=O)c1C,17,0,-2,16138*,0,-10
c1ccc(Nc2nc(N3CCCC3)nc(N3CCCC3)n2)cc1,10,-1,-1,20430*,1,-5
C[C@@H]1COc2cccc(NC3CC3)c2S(=O)(=O)N1,-26,x,x,x,x,x
COCCn1c(COc2ccc(Cl)cc2)nnc1SCC(N)=O,x,3,3,22516*,2,-1
CC1(C)NC(=O)N(CCCCOc2ccc(Cl)cc2)C1=O,0,3,-6,23237*,-3,0
CCCCNC(=O)C[C@@H]1C(=O)N(Cc2ccc(OC)cc2)/C2=C/CCCCC[C@@]21C(=O)OCC,7,x,x,x,x,x
CC(C)C(C)(C#N)NC(=O)CSc1nc(C2CCCCC2)n(-c2ccccc2)n1 (centres undefined),16,-5,38*,2368,3,-1
Cc1ccc2cc(CN(CCCN3CCOCC3)C(=O)NC3CCCCC3)c(=O)[nH]c2c1C,3,1,-2,6409,0,-8
CCN(CC)C(=O)Oc1ccccc1NC(C)=O,3,0,-4,20729*,u,0
COc1ccc(-c2nnc3ccc(SCC(=O)NCc4ccco4)nn23)cc1,9,5,7,8467,0,3
